Seed-corrected z-score data for 66 sequences are collected here from PubChem BioAssay AID1159506 (National Center for Advancing Translational Sciences (NCATS), 2015).

Whole data set: some 59,000 sequences, median the read-out near -0.00055, cut for the lowest 2% near -2. This is one part of a sample in which the lowest values are shown more often than they occur.

This test can be described thus: Identification of proteins required for the processing of the EWS-FLI1 nascent transcript.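 Note: robust z of luciferase light less the median z of siRNAs with the same seed.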 The conditions noted are these: TC32 Ewing sarcoma NR0B1-luc vs CMV-luc (EWS-FLI1 target promoter against control promoter), 48 h; screened at 20 nM (by protocol). In a few lines:
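TC32 Ewing sarcoma cells carrying NR0B1-promoter or CMV-promoter luciferase reporters were reverse-transfected with single siRNAs at 20 nM, three per gene genome-wide. Luminescence was read after 48 h and normalized to non-targeting controls.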
For UUUGAUAUUCAUAACGAUC against N4BP2L2, the seed-corrected z-score turned out to be 0.28. For UAUUUGCGAAGUCAUGAGG against COPB1, the seed-corrected z-score was -3.25. AAAUGUGAACCUGUGCUUG against MTUS2-AS1 displayed a seed-corrected z-score of 1.42. The result for CUUGUAGCUUCUCUACAUC against LOC441347 reads -0.389; that for UUCCGUAAUGUUGCGCAUG against CORO6, 0.106; that for UUUUGUGCAUAGACCAUAG against DHRS12, -0.542. On to UCCCUUUUAAGCAACCUAC against APOC3, for which the seed-corrected z-score is -0.83.

Regarding UAUUCUUCAUUGGUAUCCC against TMEM27, the seed-corrected z-score was determined as -0.429. The result for UAAUGACAUAUCGACAUUU against MIDN reads -0.523; that for AUCUUUCCCAGGUUUUUCG against ZNF669, -2.19. Consider UUUCGGAUGAGCACGCAGC against APRT, for which the seed-corrected z-score is -0.0241. The result for AUCCUUCUUGAAGUCGGCG against OAF reads 2.26.

The sequence UUUUCGUGAUGCUUGGUCC against NDEL1 had a seed-corrected z-score of 1.78.

For UCCAGUUGCACUUCUGUCC against CGREF1, the seed-corrected z-score was -3.65. Regarding UAGAGGCUCAUCAUAGAUG against GPATCH3, the seed-corrected z-score was determined as -0.0793. Under UGCAUUUGAAGACUCACUC against HMG20A stands 0.87; under UUCCGGUCAUAAUUCAGCC against PPFIA4, -0.228. Under UACGUUAAAAGGCAGGACA against CDKN2A stands -0.998; under UAUCUUGACCAAAUAAACC against MPC2, 0.235. The sequence UCGUUGUAUACUUUGGUGC against PRKAR2B had a seed-corrected z-score of -0.139.

UCUUGCAACAGAGCCCUGA against TESK1: the seed-corrected z-score is -0.681. Turning to UCAGGUAGAGCAUAGCUUG against SPX, the seed-corrected z-score is -1.13. Under AUUCGUAUGGUUCAUGUCC against PRPF8 stands -2.88.

Regarding UUAGUUAUAACAUAUGACU against LINC00900, the seed-corrected z-score came out at -0.697.

Turning to UCUGCGAUCAGUACCACUG against RBBP4, the seed-corrected z-score came out at 0.278.

With UGUUCAACGAGGGUAUAGC against ZNF416, the seed-corrected z-score was found to be 0.828. Under UCAUAAGUCAGGGUAUGCC against MPTX1 stands -3.31; under UUCAAUAUCAUUCCGAGGC against C6orf62, 0.77; under UAUGUUUCUCGUCUCAACA against DNM1P49, -0.258. Under AUAAGAUUGGAAUUCGACG against ARL6 stands 0.549. Sequence AUAUGUGCAGUCUUCUCCC against LINC00200 came in with a seed-corrected z-score of -0.44.

In the case of UCUACUGUCAUUGAGACCA against SNRPB, the seed-corrected z-score was -2.67. The result for UAGGAGAUAGCGAUGACCA against NPBWR1 reads 0.302; that for UCAGUAGGCAUUGGAGCGG against CEBPA, -0.0618. The result for UCUCUGAAGAGUACAGGAG against PTOV1 reads 0.398; that for UGUUGACUCACUGUAGGCU against LOC729683, 0.842; that for AAACCGUCCUUCCUCAUGC against IL16, 0.0574. On to UCUGGUUCAGCAUGAGCUG against SYT8, for which the seed-corrected z-score was -2.2.

AAAGAUUAAGGUACCAUAG against OR5J2 displayed a seed-corrected z-score of 0.72.

AUAGAAAACACCAAGAUUA against TMEM63A registered a seed-corrected z-score of 0.279. The sequence UUCCUAGAAACCCAGACUG against SPATA31E1 came in with a seed-corrected z-score of -3.97. The result for UAUCCAGUACGUGAGGCCC against LRP5L reads -1.82.

As to UCACGAACAUGUUGCAAGG against KRIT1, the seed-corrected z-score is -0.0242. Regarding UUUGUAAGGUUGCUGAUCG against CLIP1, the seed-corrected z-score was 0.221. The result for UGGGAUCUCAGCUGUAUCC against XAGE1E reads -2.37; that for AAACCUAAAAAUGCACUCC against MAGEE1, 0.116; that for UCUCUGACAAGUGUGAAGC against DKK1, -0.0537. In turn, UCCUUGGUCACUGUCGCUC against KLF7 displayed a seed-corrected z-score of -0.201. The result for UAUUGUCAAAUGAAGGUGG against TREML1 reads 0.93; that for UUCUGGUCGAGAGCAUCUG against MAGEB16, -2.42. The sequence UUCAUUAUGUGGAACAUAC against CYP19A1 had a seed-corrected z-score of -1.02. The result for UUGAGUGCAAAGGCUUGUC against SLC25A12 reads 1.4; that for UUAAAUUCUUGGAAGUAGA against SCNN1B, 0.779. With UCUUCGAAAGUGACCAGCA against INTS6, the seed-corrected z-score is -0.292. The result for UCAACUUCCAUGAUUUUCC against IGF2BP2 reads -0.332; that for UCCUGGAGCAUAUCCGAGC against TMPRSS5, 0.289. The result for ACCUCUGCAUCUCUUGUUC against TCF23 reads -2.43; that for UAGACGUGCACGAACACGC against MOB3A, -0.135; that for UUAUUGUCAAGUUCUGAUG against EFCAB14, 0.0178. As to UCAUAGCAAAGGAUCAGCC against CDC42BPB, the seed-corrected z-score is -3.29. In turn, UCCAUUACAAUCGACCUUU against PROK2 returned a seed-corrected z-score of -0.664. As to UUCUCGUCUAGUUUGCAUC against SH3RF3, the seed-corrected z-score worked out at 0.155. The result for UUCAGAUGUCCGUCUAUGC against ABLIM3 reads 0.714. The sequence AACCUUUAACUUGUGCUCC against ELAC2 registered a seed-corrected z-score of 0.641. As for AAUGAUAUCUGUGAUCGCC against RABGEF1, the seed-corrected z-score is -0.242. Under UCUCUUGAUGUGGACACUC against ITGAD stands -0.0619.
